# Screening data deposited in PubChem by The Scripps Research Institute Molecular Screening Center.
# PPARg SRC-3 ag: promotes SRC-3 coactivator recruitment by human PPARgamma | P37231 | biochemical PPARgamma/SRC-3 coactivator recruitment assay | activation, % at 8 µM | 200,000 compounds, 0.26% hits | AID 731; in the data active means activation above about 23%
# Target sequence (P37231 whole entry, looked up): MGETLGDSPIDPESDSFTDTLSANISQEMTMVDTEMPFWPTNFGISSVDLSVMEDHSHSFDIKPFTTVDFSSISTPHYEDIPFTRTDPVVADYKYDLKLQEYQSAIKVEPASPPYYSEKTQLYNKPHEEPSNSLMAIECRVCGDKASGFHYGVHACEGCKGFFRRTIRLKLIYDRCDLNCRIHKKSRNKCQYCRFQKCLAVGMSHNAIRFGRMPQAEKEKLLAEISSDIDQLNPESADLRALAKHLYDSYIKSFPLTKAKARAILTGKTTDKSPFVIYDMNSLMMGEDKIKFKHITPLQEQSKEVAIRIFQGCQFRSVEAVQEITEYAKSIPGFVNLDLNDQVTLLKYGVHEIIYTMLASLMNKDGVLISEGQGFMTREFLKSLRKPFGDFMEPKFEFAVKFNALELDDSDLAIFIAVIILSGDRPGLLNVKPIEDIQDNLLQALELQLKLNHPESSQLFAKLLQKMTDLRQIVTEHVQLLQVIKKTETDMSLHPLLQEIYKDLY
# SRC1 TRFRET art: flags TR-FRET format artefacts in PPARgamma SRC-1 recruitment agonist screen; TR-FRET detection artefact counter-screen, emission ratio; stronger effect = higher value; TR-FRET ratio at 8 µM; 99,000 compounds, 0.34% hits; AID 1051; in the data active means TR-FRET ratio above about 2300
# PPARg SRC-1 ag: promotes SRC-1 coactivator recruitment by human PPARgamma; P37231; PPARgamma-SRC-1 coactivator recruitment biochemical assay; activation, % at 8 µM; 200,000 compounds, 0.41% hits; AID 631; in the data active means activation above about 19%
# TR-FRET SRC-2 ct: flags TR-FRET format artefacts in PPARgamma SRC-2 recruitment agonist screen; TR-FRET ratio at 8 µM; 200,000 compounds, 0.4% hits; TR-FRET artefact counter-screen; stronger effect = higher value
# SRC3 TRFRET art: TR-FRET artefact, counter-screen to PPARgamma/SRC-3 agonist assay. PPARgamma/SRC-3 format; stronger effect = higher value. TR-FRET ratio at 8 µM. 99,000 compounds, 0.39% hits. AID 1048
# PPARg SRC-2 ag: PPARgamma-driven SRC-2 recruitment agonism; P37231; PPARgamma LBD-SRC-2 recruitment, biochemical; activation, % at 8 µM; 200,000 compounds, 0.34% hits; AID 1032; in the data active means activation above about 22%
# Hits are given with their value; . = inactive; / = no result shown. Shown are actives, neighbours in structure and some others; about 0.9% of the full set was active somewhere. Unless noted, no stated cut-off is given here; in the data, active means TR-FRET ratio above about 2000; inactive means the rest.
SMILES,PPARg SRC-3 ag,SRC1 TRFRET art,PPARg SRC-1 ag,TR-FRET SRC-2 ct,SRC3 TRFRET art,PPARg SRC-2 ag
COc1ccc(C2(C)NC(=O)N(CC(=O)Nc3ccc(-c4nc5ccc(C)cc5s4)cc3)C2=O)cc1 (configuration not stated),.,2469,.,.,2403,.
Cc1ccc(C(=O)CSc2nc(-c3ccccc3)ccc2C#N)cc1,.,.,.,.,.,.
CC1(C)CC(=O)c2c(n(-c3cccc4ccccc34)ccc2=O)C1,.,/,.,.,/,.
O=C(CSc1ncnc2c1oc1ccccc12)NCC1CCCO1 (configuration not stated),131,/,95,3902,/,110
Cc1ccc(C(=O)c2cnc3cc4c(cc3c2S(=O)(=O)c2ccccc2)OCCO4)cc1,.,.,.,.,2485,.
COc1cccc(-c2csc(N3CCN(C(=S)Nc4cccc(Cl)c4)CC3)n2)c1,.,/,.,2562,/,.
O=c1[nH]c(=S)[nH]c2sccc12,.,.,.,2050,.,.
O=C(Cc1sc(-c2ccccc2)nc1-c1ccccc1)Nc1ccc(Cl)cc1,.,/,.,.,/,.
CC(C)CCNC(=O)NC(=O)COC(=O)/C=C/c1cccc([N+](=O)[O-])c1,.,.,.,.,.,.
O=C(N/N=C/c1cnc(N2CCCCC2)s1)c1ccc(Cl)cc1,.,.,21.1,.,.,.
CS(=O)(=O)N1CCN(c2nc(-c3ccccc3)cs2)CC1,.,/,.,.,/,.
Cn1ncc([N+](=O)[O-])c1C(=O)N/N=C/c1ccc(F)cc1,.,.,20.9,.,.,.
COc1ccc(NC(=O)CSc2c3c(nc4cc(Cl)ccc24)CCCC3)cc1OC,.,.,.,.,.,.
CC(C)NC(=O)c1ccc(-n2nc(C(F)(F)F)c3c2CCCC3)cc1,.,.,.,.,.,.
CC(=O)N1CC(=O)N=C1SCC(=O)Nc1nc(-c2ccccc2)c(-c2ccccc2)s1,.,2356,.,.,.,.
COc1ccc2c(-c3ccccc3)cc(SCC(=O)NC(N)=O)nc2c1,32.6,.,.,.,4477,.
Cc1ccc(CNC(=O)COc2ccc(C(=O)c3ccc(F)cc3)cc2)cc1,.,2702,39,.,.,.
CC(=O)c1ccc(NC(=O)COC(=O)c2ccccc2Sc2ccccc2C#N)cc1,.,.,.,.,2465,.
O=C(c1cn(-c2ccccc2)nc1-c1cccs1)N1CCN(c2ccccn2)CC1,.,/,.,.,/,.
CC(=O)Nc1ccc(OS(=O)(=O)c2ccc([N+](=O)[O-])cc2)cc1,.,.,.,.,.,.
CN(C)S(=O)(=O)c1cccc(NC(=O)c2cc(-c3cccs3)nc3ccccc23)c1,.,.,.,2036,2449,.
COc1ccc(C(=O)NCC(=O)N=Nc2c(O)n(Cc3ccccc3)c3ccccc23)cc1OC,.,.,.,2099,.,34.4
O=C1CN(C(=O)Cn2ncc(Cl)c(Cl)c2=O)c2ccccc2N1,.,.,.,.,.,.
NC(=O)CSc1nnc(CSc2ncccn2)n1-c1ccccc1,.,.,.,.,.,.
c1ccc(-c2nc3ccccc3s2)nc1,.,/,.,.,/,.
SMILES,PPARg SRC-3 ag,SRC1 TRFRET art,PPARg SRC-1 ag,TR-FRET SRC-2 ct,SRC3 TRFRET art,PPARg SRC-2 ag
CCOCc1nnc(NC(=O)c2cc(OC)c(OC)c(OC)c2)s1,.,.,.,.,.,.
O=C1c2ccccc2C(O)(c2ncc[nH]2)N1CCc1ccccc1 (configuration not stated),.,/,.,.,/,.
CCOc1cccc(C(=O)Nc2nc(-c3ccc(S(=O)(=O)N4CCOCC4)cc3)cs2)c1,.,/,.,2173,/,.
COc1ccc2sc3ccccc3c(=O)c2c1,.,/,.,2220,/,.
CCOC(=O)C1CCCN(Cc2sccc2C)C1 (configuration not stated),.,/,.,.,/,.
COc1ccc(C(=O)CSc2nnc(-c3ccc(S(=O)(=O)N4CCOCC4)cc3)o2)cc1,.,/,24.9,.,/,.
CCOc1cc(C2NC(=O)NC(C)=C2C(C)=O)cc(Cl)c1OCC(=O)O (configuration not stated),.,/,.,.,/,.
O=C(c1cc(-c2cccs2)nc2ccccc12)N1CCN(S(=O)(=O)c2ccccc2)CC1,.,/,.,2313,/,.
CCCCOC(=O)N/N=C/C=C/c1ccccc1,.,2344,.,.,.,.
